Results taken from PubChem BioAssay (Tox21).
Results filed as inconclusive are left out. Calls of active or inactive are those of the source. Unless noted, calls follow the shape of the dose curve; as a rule, active = well fitted curve in the direction sought with a large enough effect in the repeat runs; inconclusive = weak or mixed curves; inactive = no such curve, though single readings can be large; an effect the other way counts as inactive or inconclusive.

Tests used:
[1] = qHTS assay to identify small molecule agonists of the peroxisome proliferator-activated receptor delta (PPARd) signaling pathway - cell viability counter screen (AID 743211); also: nearly all actives have a fitted effect of over 55% in size
Procedure, shortened: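 qHTS cell viability: PPARd-bla HEK293H; 17 h cpd, 37C; CellTiter-Glo, luminescence at 30 min RT.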

[2] = target: Peroxisome proliferator-activated receptor delta (Homo sapiens) (UniProt Q03181); assay: qHTS assay to identify small molecule agonists of the peroxisome proliferator-activated receptor delta (PPARd) signaling pathway (AID 743212; calls by dose curve)
Procedure, shortened: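 Quantitative high-throughput agonist screen in a HEK293H beta-lactamase reporter line under UAS control. Compounds in DMSO, at 37 C. Fluorescence read after 2 h with FRET substrate at room temperature.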

[3] = qHTS assay to identify small molecule agonists of the farnesoid-X-receptor (FXR) signaling pathway - cell viability counter screen (AID 743218); also: nearly all actives have a fitted effect of over 45% in size
Procedure, shortened: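 HEK 293T FXR-bla cells; 5 h pre-incubation, 16 h compound exposure at 37 C; LiveBLAzer substrate 2 h RT, then CellTiter-Glo 30 min RT, luminescence.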

[4] = qHTS assay to identify small molecule antagonists of the farnesoid-X-receptor (FXR) signaling pathway - cell viability counter screen (AID 743221; active = well fitted cell-killing curve with a large enough effect in the repeat runs, not every such curve was filed as active; also: nearly all actives have a fitted effect of over 50% in size)
Procedure, shortened: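 After a 5 h settling period, FXR-bla HEK 293T cells receive compound and chenodeoxycholic acid (50 uM final) and incubate 16 h at 37 C; CellTiter-Glo luminescence, read after 30 min at room temperature, reports cell viability.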

[5] = target: Vitamin D3 receptor (Homo sapiens) (UniProt P11473); assay: qHTS assay to identify small molecule agonists of the vitamin D receptor (VDR) signaling pathway (AID 743222; calls by dose curve)
Procedure, shortened: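 VDR-bla cells, 2,000/well; 4 h preincubation 37C; cpd (DMSO) 16 h; LiveBLAzer B/G substrate 2 h RT; fluorescence intensity read.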

[6] = target: Vitamin D3 receptor (Homo sapiens) (UniProt P11473); assay: qHTS assay to identify small molecule antagonists of the vitamin D receptor (VDR) signaling pathway (AID 743223; active = well fitted inhibition curve with a large enough effect in the signal ratio in the repeat runs, not every such curve was filed as active; the % refers to the signal ratio)
Procedure, shortened: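 Reporter line VDR-bla; stimulus 1alpha,25-(OH)2 vitamin D3, 3 nM final; compound co-addition, 16 h 37C/5% CO2; LiveBLAzer B/G substrate 2 h RT; fluorescence intensity.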

[7] = qHTS assay to identify small molecule agonists of the vitamin D receptor (VDR) signaling pathway - cell viability counter screen (AID 743224); also: series mostly up to about 63 µM; nearly all actives have a fitted effect of over 50% in size
Procedure, shortened: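 Luminescence from CellTiter-Glo, read after 30 min at room temperature, reports viability of VDR-bla cells treated with compounds for 16 h at 37C in the wells used for the beta-lactamase FRET read.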

[8] = qHTS assay to identify small molecule antagonists of the vitamin D receptor (VDR) signaling pathway - cell viability counter screen (AID 743225); also: nearly all actives have a fitted effect of over 50% in size
Procedure, shortened: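 Parallel cytotoxicity test: VDR-UAS-bla HEK 293T, 3 nM (final) 1-alpha,25-dihydroxyvitamin D3 with test compound, 16 h, 37C. Endpoint is CellTiter-Glo luminescence in the same wells.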

[9] = qHTS assay to identify small molecule agonists of the NFkB signaling pathway - cell viability counter screen (AID 1159515; calls by dose curve; also: series mostly up to about 61 µM; nearly all actives have a fitted effect of over 55% in size)
Procedure, shortened: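 Luminescence from CellTiter-Glo (30 min, room temperature) gives viability, measured in the same wells as the beta-lactamase reporter read. Cells were NFkB-bla ME-180, 2,000 per well, treated 5 hr with compounds.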

[10] = qHTS assay to identify small molecule agonists of the endoplasmic reticulum stress response signaling pathway (AID 1159516; active = well fitted activation curve with a large enough effect in the signal ratio in the repeat runs, not every such curve was filed as active; the % refers to the signal ratio)
Procedure, shortened: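 Read-out is beta-lactamase cleavage of a FRET substrate (405 nm excitation; 460 and 530 nm emissions) in ESRE-bla HeLa cells after a 5 hr compound exposure at 37 C. Substrate incubation ran 2 hr at room temperature.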

[11] = qHTS assay to identify small molecule agonists of the endoplasmic reticulum stress response signaling pathway - cell viability counter screen (AID 1159517; calls by dose curve;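 also: HeLa cells carrying an ER stress response element beta-lactamase reporter; series mostly up to about 61 µM; nearly all actives have a fitted effect of over 50% in size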)
Procedure, shortened: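 Counter-screen wells were identical to the reporter wells. Cells were plated at 1,500 per well and dosed for 5 hr, then read for luminescence 30 min after CellTiter-Glo addition.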

[12] = qHTS assay to identify small molecule antagonists of the retinoid-related orphan receptor gamma (ROR-gamma) signaling pathway - cell viability counter screen (AID 1159520); also: nearly all actives have a fitted effect of over 50% in size
Procedure, shortened: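 Tet-on ROR gamma CHO cells were given compounds for 2 hr, then doxycycline hyclate at 1 uM final, and incubated 16 hr at 37 C. Viability was measured as ATP content by CellTiter-Glo luminescence.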

[13] = target: Nuclear receptor ROR-gamma (Homo sapiens) (UniProt P51449); assay: qHTS assay to identify small molecule antagonists of the retinoid-related orphan receptor gamma (ROR-gamma) signaling pathway (AID 1159521)
Procedure, shortened: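 Decreased RORE-driven luciferase luminescence indicates antagonism. Tet-on RORγ CHO cells received compound, then 1 uM final doxycycline 2 h later; signal read after 16 h incubation.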

[14] = qHTS assay to identify small molecule agonists of the AP-1 signaling pathway - cell viability counter screen (AID 1159525; calls by dose curve; also: nearly all actives have a fitted effect of over 55% in size)
Procedure, shortened: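 AP-1-bla ME-180 cells in Opti-MEM with 0.5% dialyzed FBS, compound exposure 5 h at 37 C in 15-point titration. Viability read in the same wells as ATP content by CellTiter-Glo luminescence, normalised to tetra-n-octylammonium bromide and DMSO controls.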

[15] = qHTS assay to identify small molecule agonists of the AP-1 signaling pathway (AID 1159526; calls by dose curve)
[16] = target: Retinoic acid receptor RXR-alpha (Homo sapiens) (UniProt P19793); assay: qHTS assay to identify small molecule agonists of the RXR signaling pathway (AID 1159527; calls by dose curve; also: nearly all actives have a fitted effect of over 35% in size)
Procedure, shortened: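 16 hr incubation of compound-treated RXR-alpha-UAS-bla HEK 293T cells (2% charcoal-stripped FBS, 37 C) preceded a 2 hr room-temperature LiveBLAzer FRET substrate step and blue/green fluorescence measurement.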

[17] = qHTS assay to identify small molecule antagonists of the peroxisome proliferator-activated receptor delta (PPARd) signaling pathway - cell viability counter screen (AID 743213); also: nearly all actives have a fitted effect of over 50% in size
Procedure, shortened: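 Cytotoxicity counter screen: CellTiter-Glo luminescence read 30 min after addition, in the same wells as the reporter assay. There, PPARd UAS-bla HEK293H cells (3000/well) were treated 17 h at 37 C with compound and 300 nM L165041.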

[18] = target: Peroxisome proliferator-activated receptor delta (Homo sapiens) (UniProt Q03181); assay: qHTS assay to identify small molecule antagonists of the peroxisome proliferator-activated receptor delta (PPARd) signaling pathway (AID 743215; active = well fitted inhibition curve with a large enough effect in the signal ratio in the repeat runs, not every such curve was filed as active; the % refers to the signal ratio;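 also: cells stimulated with agonist L165041 at 300 nM final during compound exposure; series mostly up to about 62 µM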)
Procedure, shortened: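 Read-out is beta-lactamase FRET fluorescence, measured 2 h after substrate addition at room temperature. Beforehand, UAS-bla HEK293H cells carrying the PPARd reporter were exposed to compounds with L165041 at 300 nM final for 17 h at 37 C.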

[19] = target: Bile acid receptor (Homo sapiens) (UniProt Q96RI1); assay: qHTS assay to identify small molecule antagonists of the farnesoid-X-receptor (FXR) signaling pathway (AID 743217; active = well fitted inhibition curve with a large enough effect in the signal ratio in the repeat runs, not every such curve was filed as active; the % refers to the signal ratio)
Procedure, shortened: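 HEK 293T FXR-UAS-bla, 5000 cells/well; compound + CDCA 50 uM final; 16 h, 37 °C; B/G FRET substrate 2 h RT; fluorescence.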

[20] = target: Bile acid receptor (Homo sapiens) (UniProt Q96RI1); assay: qHTS assay to identify small molecule agonists of the farnesoid-X-receptor (FXR) signaling pathway (AID 743220; active = well fitted activation curve with a large enough effect in the signal ratio in the repeat runs, not every such curve was filed as active; the % refers to the signal ratio)
Procedure, shortened: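 Beta-lactamase reporter under UAS control in GeneBLAzer FXR HEK 293T cells (5000/well) measured with LiveBLAzer FRET substrate after 2 h at room temperature. Compound exposure lasted 16 h at 37C.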

Measured: Potency

Chain of Retinoic acid receptor RXR-alpha (Homo sapiens) (P19793 whole entry, looked up): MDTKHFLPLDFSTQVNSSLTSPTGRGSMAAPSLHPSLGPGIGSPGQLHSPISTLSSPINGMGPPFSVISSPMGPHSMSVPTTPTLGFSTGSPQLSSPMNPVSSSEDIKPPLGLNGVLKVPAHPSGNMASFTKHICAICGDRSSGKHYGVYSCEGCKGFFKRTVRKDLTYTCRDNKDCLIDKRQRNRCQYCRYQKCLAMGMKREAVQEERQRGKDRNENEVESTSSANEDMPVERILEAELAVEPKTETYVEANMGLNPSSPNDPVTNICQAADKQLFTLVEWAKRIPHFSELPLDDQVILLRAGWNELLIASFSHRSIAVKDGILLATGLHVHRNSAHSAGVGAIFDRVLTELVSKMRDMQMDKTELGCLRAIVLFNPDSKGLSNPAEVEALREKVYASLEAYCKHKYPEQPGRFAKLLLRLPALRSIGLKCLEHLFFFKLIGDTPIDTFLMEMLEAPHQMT
Chain of Bile acid receptor (Homo sapiens) (Q96RI1 whole entry, looked up): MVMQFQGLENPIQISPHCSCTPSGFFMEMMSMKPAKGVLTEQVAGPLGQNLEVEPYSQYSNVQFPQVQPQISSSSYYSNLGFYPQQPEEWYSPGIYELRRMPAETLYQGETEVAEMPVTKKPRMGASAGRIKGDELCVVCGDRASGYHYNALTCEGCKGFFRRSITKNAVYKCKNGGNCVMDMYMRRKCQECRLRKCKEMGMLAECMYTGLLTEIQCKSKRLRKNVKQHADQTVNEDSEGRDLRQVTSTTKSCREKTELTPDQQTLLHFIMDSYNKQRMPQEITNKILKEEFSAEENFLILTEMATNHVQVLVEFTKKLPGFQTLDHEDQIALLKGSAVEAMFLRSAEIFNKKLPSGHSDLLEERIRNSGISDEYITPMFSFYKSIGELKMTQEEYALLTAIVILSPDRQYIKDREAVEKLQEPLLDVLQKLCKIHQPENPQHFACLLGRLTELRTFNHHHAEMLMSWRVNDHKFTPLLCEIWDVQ
Chain of Vitamin D3 receptor (Homo sapiens) (P11473 whole entry, looked up): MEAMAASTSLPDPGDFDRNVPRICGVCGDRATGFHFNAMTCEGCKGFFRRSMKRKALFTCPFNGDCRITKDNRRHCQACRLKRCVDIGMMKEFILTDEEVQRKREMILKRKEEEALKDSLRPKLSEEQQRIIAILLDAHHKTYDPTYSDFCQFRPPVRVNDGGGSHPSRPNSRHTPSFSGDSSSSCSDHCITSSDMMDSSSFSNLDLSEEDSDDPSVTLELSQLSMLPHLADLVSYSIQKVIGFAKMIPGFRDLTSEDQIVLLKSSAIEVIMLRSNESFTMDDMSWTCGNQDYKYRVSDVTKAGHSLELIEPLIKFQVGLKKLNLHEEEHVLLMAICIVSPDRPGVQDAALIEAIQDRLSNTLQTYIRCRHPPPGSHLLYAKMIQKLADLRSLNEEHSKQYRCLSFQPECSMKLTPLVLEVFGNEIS
Chain of Peroxisome proliferator-activated receptor delta (Homo sapiens) (Q03181 whole entry, looked up): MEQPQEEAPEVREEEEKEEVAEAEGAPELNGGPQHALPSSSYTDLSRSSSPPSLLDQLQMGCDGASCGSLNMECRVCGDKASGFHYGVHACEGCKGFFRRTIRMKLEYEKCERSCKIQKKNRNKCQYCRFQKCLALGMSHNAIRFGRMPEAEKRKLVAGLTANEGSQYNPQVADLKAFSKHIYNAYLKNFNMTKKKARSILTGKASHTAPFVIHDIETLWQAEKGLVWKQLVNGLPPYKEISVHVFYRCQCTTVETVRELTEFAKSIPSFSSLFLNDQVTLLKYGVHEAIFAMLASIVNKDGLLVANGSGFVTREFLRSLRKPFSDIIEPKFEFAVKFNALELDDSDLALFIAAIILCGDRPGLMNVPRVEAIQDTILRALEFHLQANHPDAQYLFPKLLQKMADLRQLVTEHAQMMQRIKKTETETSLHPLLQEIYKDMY

CC(C)COC(=O)c1ccc(N)cc1
not listed: [17] | [18] | [19] | [20]
inactive: all other assays above

CC(C(=O)O)c1cccc(Oc2ccccc2)c1 (stereo unspecified)
not listed: [2] | [18] | [19] | [20]
inactive: all other assays above

CC[N+](CC)(CC(=O)Nc1c(C)cccc1C)Cc1ccccc1 (tested in a mixture with another compound)
not listed: [2] | [5] | [6] | [18] | [19] | [20]
inactive: all other assays above

C[C@H]1C[C@H]2[C@@H]3CCC4=CC(=O)C=C[C@]4(C)[C@H]3C(=O)C[C@]2(C)[C@@]1(O)C(=O)CO
not listed: [4] | [17] | [18] | [19] | [20]
inactive: all other assays above

O=S(=O)(O)c1cccc2c(S(=O)(=O)O)cccc12
not listed: [2] | [18] | [19] | [20]
inactive: all other assays above

C=CCCC(=O)O
not listed: [6] | [17] | [19] | [20]
inactive: all other assays above

CNC(=O)Nc1ccc(Cl)c(Cl)c1
not listed: [2] | [3] | [5] | [6] | [18]
inactive: all other assays above

Nc1ccccn1
not listed: [2] | [4] | [18] | [19] | [20]
inactive: all other assays above

NCCCC[C@H](N[C@@H](CCc1ccccc1)C(=O)O)C(=O)N1CCC[C@H]1C(=O)O
not listed: [2] | [5] | [6] | [18]
inactive: all other assays above

CC(C#N)(CCC(=O)O)N=NC(C)(C#N)CCC(=O)O (stereo unspecified)
not listed: [2] | [4] | [18]
inactive: all other assays above

c1ccc2sc(SN3CCOCC3)nc2c1
not listed: [2] | [19] | [20]
inactive: all other assays above

C1CCC2(CCCCO2)OC1
not listed: [3] | [6] | [17] | [18] | [19] | [20]
inactive: all other assays above

C=CC(C)(CCC=C(C)C)OC(=O)CC (stereo unspecified)
not listed: [2] | [18]
inactive: all other assays above

CCOc1ccc2nc(S(N)(=O)=O)sc2c1
not listed: [2] | [3] | [19] | [20]
inactive: all other assays above

CCCCCC(=O)OCCc1ccccc1
not listed: [2] | [8] | [18] | [19] | [20]
inactive: all other assays above

CN(C)CCCN(C)CCCN(C)C
not listed: [2] | [5] | [6]
inactive: all other assays above

C[C@H]1[C@H](NC(=O)/C(=N/OC(C)(C)C(=O)O)c2csc(N)n2)C(=O)N1S(=O)(=O)O (stereo in doubt)
not listed: [2] | [4] | [5] | [6] | [7] | [8] | [18]
inactive: all other assays above

CCCCc1ccc2c(n1)[C@@H](c1ccc(OC)cc1C[C@H](C)C(=O)O)[C@H](C(=O)O)[C@H]2c1ccc2c(c1)OCO2
not listed: [2] | [18]
inactive: all other assays above

C=C[Si](OC(C)=O)(OC(C)=O)OC(C)=O
not listed: [3] | [5] | [6] | [7] | [17] | [18] | [19] | [20]
inactive: all other assays above

O=C(O)CNC(=O)c1ccc(CO)o1
not listed: [5] | [6] | [17] | [19] | [20]
inactive: all other assays above

COc1cc(-c2ccc(=O)[nH]n2)ccc1OC(F)F
not listed: [2] | [3] | [5] | [6] | [18]
inactive: all other assays above

O=S(=O)(O)c1cccc(S(=O)(=O)O)c1
not listed: [4] | [5] | [7] | [17] | [18] | [19] | [20]
inactive: all other assays above

CN1CC(=O)N/C1=N/C(=O)Nc1cccc(Cl)c1
not listed: [2] | [18] | [19] | [20]
inactive: all other assays above

Nc1c2c(nc3c1CCC3)CCCC2
not listed: [2] | [18]
inactive: all other assays above

C=C(C)C(=O)OCCOCCOCCOCCOC(=O)C(=C)C
not listed: [2] | [18]
inactive: all other assays above

OCCCCCO
not listed: [1] | [5] | [6] | [19] | [20]
inactive: all other assays above

CC(C)c1ccc2ncccc2c1
not listed: [1] | [3] | [5] | [6] | [8]
inactive: all other assays above

O=CN(CCO)CCO
not listed: [1] | [8] | [17] | [19] | [20]
inactive: all other assays above

NCCCC(N)(C(=O)O)C(F)F (stereo unspecified)
not listed: [1] | [2] | [18] | [19] | [20]
inactive: all other assays above

C1CCC2=NCCCN2CC1
not listed: [1] | [2] | [8] | [18] | [19] | [20]
inactive: all other assays above

Cc1onc(-c2c(Cl)cccc2Cl)c1C(=O)Cl
not listed: [1] | [6] | [19] | [20]
inactive: all other assays above
